This note sets out measurements from PubChem BioAssay (EPA / NIEHS).

The structures appear in SMILES notation. Where “and” joins values, the source holds several entries; their conditions need not be identical. Identical values can stand only once. Records with an inconclusive call do not appear. The source holds several records for some structures; these can differ, active in one and inactive in another. Calls of active or inactive are those of the source. The calls were made as follows: active = hit-call score of the fitted dose curve at least 0.9, where 1 is the maximum; inconclusive = response in the unintended direction; inactive = score below 0.9.

For this test, the target named is Nuclear receptor subfamily 1 group I member 2 (Mus musculus) (UniProt O54915). As to the kind of experiment: ATG_mPXR_XSP2: Attagene TRANS-FACTORIAL Multi-Species (XSP1) HepG2 Assay for mouse Pregnane X Receptor (PXR) (AID 2283831). As for the experimental part: ATG_XSP2_multi-species_TRANS is a cell-based, multiplexed assay created by modifying the existing Attagene TRANS-FACTORIAL system to include a panel of nuclear receptors from some or all the following species: human (Homo sapiens), mouse (Mus musculus), frog (Xenopus laevis), zebrafish (Danio rerio), chicken (Gallus gallus), and turtle (Chrysemys picta). The ECOTOX-FACTORIAL format uses HepG2, a human liver cell line, with measurements taken at 24 hours after chemical dosing in a 24-well plate. Xsp2 included 3 nM 6-alpha-fluorotestosterone and 1.5 nM norgestrel to stimulate the androgen receptor.ATG_mPXR_XSP2 is one of 29 assay components measured or calculated from the ATG_XSP2_multi-species_TRANS assay. It is designed to make measurements of mRNA induction, a form of inducible reporter, as detected with fluorescence intensity signals by Reverse transcription polymerase chain reaction (RT-PCR) and Capillary electrophoresis technology.The assay endpoint ATG_mPXR_XSP2 was analyzed in the positive analysis fitting direction relative to DMSO as the negative control and baseline of activity. Using a type of inducible reporter, measures of mRNA for gain-of-signal activity can be used to understand the reporter gene at the transcription factor-level as they relate to the gene PXR. Furthermore, this assay endpoint can be referred to as a primary readout, because this assay has produced multiple assay endpoints where this one serves a reporter gene function. To generalize the intended target to other relatable targets, this assay endpoint is annotated to the nuclear receptor intended target family, where the subfamily is non-steroidal.
Nuclear receptor subfamily 1 group I member 2 (Mus musculus), sequence (O54915 whole entry, looked up): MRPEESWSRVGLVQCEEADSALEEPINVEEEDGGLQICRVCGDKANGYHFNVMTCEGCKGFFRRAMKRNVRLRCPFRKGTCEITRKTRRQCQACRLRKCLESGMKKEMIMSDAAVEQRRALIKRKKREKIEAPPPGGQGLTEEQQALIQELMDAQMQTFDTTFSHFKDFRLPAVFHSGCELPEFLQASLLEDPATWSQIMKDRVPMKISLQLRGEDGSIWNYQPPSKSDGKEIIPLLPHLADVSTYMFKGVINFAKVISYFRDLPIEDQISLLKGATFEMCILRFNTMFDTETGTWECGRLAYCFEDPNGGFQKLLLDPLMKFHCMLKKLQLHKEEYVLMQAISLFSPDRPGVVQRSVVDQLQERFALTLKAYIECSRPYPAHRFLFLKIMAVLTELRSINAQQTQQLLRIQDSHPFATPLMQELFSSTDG
Human liver HepG2 cells are transiently transfected with multiple reporter transcription units (MRTUs) in 6-well plates using FuGene 6 reagent (Roche; 3 ml FuGene/1 mg DNA). The MRTU constructs are regulated by a cis-regulating element (promoter). […] A major difference between the CIS and TRANS system is that in CIS activities of endogenous TFs are measured, whereas the TRANS assay evaluates changes in activities of exogenous, chimeric NR-Gal4 proteins. […] At the end of 24 hour incubation, total RNA was isolated using TriZol reagent (Invitrogen). The isolated RNA is then reverse-transcribed using oligo(dT) primer and Mo-MLV reverse transcriptase (Invitrogen) with DNAse I (Ambion) treatment for 30 min. The one-tenth of the produced cDNA was amplified by PCR using Taq DNA polymerase (Invitrogen) and two reporter sequence-specific primers. The PCR products were fluorescently labeled by primer extension with 6-arboxyfluorescein (6-FAM) 5'-labeled reporter sequence-specific primer (2 min at 95 C, 20 s at 68 C and 10 min at 72 C) and these products were digested with 5U of HpaI (New England Biolabs) for 2h at 37 C. The fragments were purified using Qiaquick PCR columns (Qiagen), analyzed on an ABI 3130xL genetic analyzer (Applied Biosystems) with peak positions identified by using a set of X-rhodamine (ROX)-labeled MapMarker1000 molecular weight standards (BioVentures). The raw capillary electrophoresis data was processed using Attagraph software (Attagene).
As for `Clc1ccc(C(c2ccc(Cl)cc2)C(Cl)(Cl)Cl)cc1`, the AC50 was 4.54 µM (active).

Turning to `CCCCC(CC)COC(=O)c1ccc(C(=O)OCC(CC)CCCC)c(C(=O)OCC(CC)CCCC)c1` (stereo not given), the molecule was called inactive and the concentration at half-maximal activity (AC50) is 100 µM (active).

As to `Clc1ccc(C(c2ccc(Cl)cc2)C(Cl)Cl)cc1`, the AC50 is 7.95 µM (active).

Consider `O=[N+]([O-])c1ccc(Oc2ccc(Cl)cc2Cl)cc1`, for which the concentration at half-maximal activity (AC50) is 4.29 µM (active) and 2.99 µM (active).

As for `CCC(C)c1ccc(O)cc1` (stereo not given), the outcome was inactive.

Turning to `CC(C)(C)C(O)(CCc1ccc(Cl)cc1)Cn1cncn1` (stereo not given), the AC50 is 4.58 µM (active) and 5.55 µM (active).

For the molecule `CCCCOC(=O)c1ccccc1C(=O)OCc1ccccc1`, the call was inactive.

For `CCCCCOC(=O)c1ccccc1C(=O)OCCCCC`, the result was inactive.

`Oc1ccc2ccc3cccc4ccc1c2c34`: the AC50 is 16.5 µM (active) and 11.1 µM (active).

For orientation: AC50 means the midpoint of the concentration-response curve, whichever way the signal moves.
